Compound activity (PubChem BioAssay)
DRD3 agonist – agonists of human D3 dopamine receptor. max activation, %. AID 652048. D3R DiscoveRx beta-arrestin cells, luminescence, 90 min. actives 0.58% (n = 410,000); in the data active = max activation above about 30%; also: 0% is about no effect
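Cells at 1500/well, incubated overnight, then treated with pinned compounds (dopamine as control) for 90 min at 37 degrees C. DiscoveRx reagent added for 30 - 60 minutes at room temperature; luminescence read.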
Rango-impB inh – prevents formation of the Rango-importin beta complex; Potency, µM (series often up to 92.2 µM), inactives show at the highest dose inhibition of complex formation; Rango CFP/YFP FRET sensor + importin beta, 45 min; actives 0.031% (n = 340,000); AID 540263; Q14974;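 also: potency is read from the fitted curve at half-maximal effect; 0% = DMSO wells and 100% = buffer wells lacking importin beta; nearly all actives have a fitted effect of over 15% in size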
Target sequence (Q14974 whole entry, looked up): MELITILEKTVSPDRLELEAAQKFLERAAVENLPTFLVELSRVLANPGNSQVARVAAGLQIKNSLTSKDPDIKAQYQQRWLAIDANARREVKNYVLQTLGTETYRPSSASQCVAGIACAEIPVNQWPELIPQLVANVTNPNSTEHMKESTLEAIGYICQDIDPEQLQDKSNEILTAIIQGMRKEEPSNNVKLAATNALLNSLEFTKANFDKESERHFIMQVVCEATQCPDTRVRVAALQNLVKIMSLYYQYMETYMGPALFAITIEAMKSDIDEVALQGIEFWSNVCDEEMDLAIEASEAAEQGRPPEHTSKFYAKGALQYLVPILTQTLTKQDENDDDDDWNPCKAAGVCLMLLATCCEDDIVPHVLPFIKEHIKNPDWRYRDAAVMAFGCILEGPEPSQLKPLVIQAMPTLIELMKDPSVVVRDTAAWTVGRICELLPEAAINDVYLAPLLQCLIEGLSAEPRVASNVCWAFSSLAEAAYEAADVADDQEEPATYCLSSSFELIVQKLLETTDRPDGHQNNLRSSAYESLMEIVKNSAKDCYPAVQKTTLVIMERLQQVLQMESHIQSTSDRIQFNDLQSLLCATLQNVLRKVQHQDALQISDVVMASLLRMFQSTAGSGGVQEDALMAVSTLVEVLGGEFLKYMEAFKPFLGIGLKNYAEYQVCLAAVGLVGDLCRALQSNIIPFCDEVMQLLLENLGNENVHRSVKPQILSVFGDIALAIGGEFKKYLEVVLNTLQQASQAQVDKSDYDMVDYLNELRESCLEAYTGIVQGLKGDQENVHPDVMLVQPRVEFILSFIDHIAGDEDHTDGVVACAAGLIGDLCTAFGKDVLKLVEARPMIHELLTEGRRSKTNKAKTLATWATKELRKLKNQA
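Inhibition scored from the CFP 486 nm/YFP 530 nm FRET ratio 45 min after adding 0.125 microM importin beta to 50 nM Rango biosensor preincubated 5 min with compound (room temperature, PBS with DTT, Tween-20, BSA). No-importin wells as positive control.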
Rango release inh – inhibitors of RanGTP-induced Rango-importin beta complex dissociation; O95149+P62826; actives 0.071% (n = 340,000); Biochemical FRET Rango-importin beta, RanGTP-induced dissociation; Potency, µM (series often up to 46.1 µM), for inactives: at the top dose activity change, negative = inhibition; also: potency is read from the fitted curve at half-maximal effect; % of control where 0% means no effect; nearly all actives have a fitted effect of over 45% in size
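Rango (0.1 uM)–importin beta (0.25 uM) complex; RanGTP-RCC1 trigger; 45 min RT; CFP/YFP FRET read.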
TSG101-PTAP inh – blocks PTAP/TSG101 interaction to inhibit HIV-1 budding | Potency, µM (doses to about 115 µM), inactives show at the highest dose activity change, negative = inhibition, actives largely listed as inhibitors | AID 493005 | Fluorescence polarization, FITC-PTAP peptide / Tsg101 binding | 340,000 tested, under 10 active; active = well fitted inhibition curve with a large enough effect in the main read-out, with a control signal flat, not every such curve was filed as active; inconclusive = small, poorly fitted or top-dose-only effect, or effect the other way, or a change in a side signal; inactive = no such curve, though single readings can be large or run the other way; also: potency is read from the fitted curve at half-maximal effect; % of control where 0% means no effect
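Compounds were pin-transferred onto Tsg101 binding domain (10 uM final) in HEPES pH 7.5 buffer, then FITC-PTAP peptide was added at 50 nM final. After 20 min at RT, polarization reported peptide displacement across a qHTS concentration series.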
DRD3 antagonist – antagonists of human D3 dopamine receptor. D3R cells, DiscoveRx beta-arrestin luminescence, antagonist mode; stronger effect = lower value. max response, negative = inhibition, %. actives 2.5% (n = 360,000). AID 652054; in the data active = max response below about -50%; inconclusive = no clear call, values can overlap the other calls; also: % is scaled to controls: 0 for no effect and ±100 for the full control effect
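Cells plated overnight at 1500 cells/well, then exposed to library compounds with dopamine controls for 90 minutes at 37 degrees C. DiscoveRx reagent added for 30–60 minutes at room temperature; luminescence read, quantitative HTS format.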
MmCpn inh – M. maripaludis TRiC chaperonin inhibition; purified Mm-Cpn ATPase, ADP Transcreener TR-FRET; Potency, µM (highest dose often 76.9 µM), for the others: at the top dose activity, negative = inhibition, usual class: inhibitors; actives 0.031% (n = 330,000); active = well fitted inhibition curve with a large enough effect; inconclusive = small, poorly fitted or top-dose-only effect; also: potency is read from the fitted curve at half-maximal effect; % is scaled to controls: 0 for no effect and ±100 for the full control effect; nearly all actives have a fitted effect of over 80% in size
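ATPase turnover read by TR-FRET ADP competition (Eu cryptate antibody/ADP-d2, 665/590 nm): 10uM ATP final, 25nM Mm-CPN final, 30 min 37degC after 10-min compound preincubation, pH 7.4 Tris/KCl/MgCl2/DTT buffer.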
An asterisk follows results filed as active; ? = inconclusive; . = no result shown. A selection: hits, their analogues and other compounds. The true share with any hit is near 2.9%. Unless noted, calls follow the shape of the full dose curve.

SMILES	DRD3 agonist	Rango-impB inh	Rango release inh	TSG101-PTAP inh	DRD3 antagonist	MmCpn inh
O=C(CCCn1c(=O)c2cccn2c2ccccc21)NCCc1ccc(Cl)cc1	9.8	.	.	.	.	.
CCCCNCCOCCOc1ccc(C)cc1Br	-15.5	-4.0%	25.1%	-0.3%	-80.6*	0.6%
COc1cc2c(-c3ccc4cc[nH]c4c3)c(-c3ccsc3)oc(=O)c2cc1OC	51.7*	?	-12.4%	-2.6%	2.2	-8.4%
CCN(CC)c1ccc2cc(C(C)=O)c(=O)oc2c1	-6.9	?	?	?	0.6	0.0%
Cn1c(=O)oc2ccccc2c1=O	-0.2	0.6%	-9.1%	2.5%	-1.8	.
COc1ccc(CCn2c(SCCN3CCCCC3)nc3ccccc3c2=O)cc1OC	-2.6	1.4%	0.6%	-2.0%	-102.9*	-1.4%
CC(C)(C)CN1CCNC(=O)C1CC(=O)NCCN1CCCc2ccccc21 (stereo unspecified)	4.5	?	-16.4%	-3.5%	-12.7	2.5%
CN=c1scc(-c2cccs2)n1/N=C/c1ccccc1O	3.3	?	2.7%	0.0%	28.1	1.2%
O=C1C2C3C=CC(CC3)C2C(=O)N1/N=C/c1ccccc1O (stereo unspecified)	1.9	?	-22.8%	-6.3%	-64.8*	-1.0%
C=CCSc1cc(C)nc2c(-c3ccc(Cl)cc3)c(C)nn12	38.2*	-5.0%	-1.6%	-0.8%	19.9	-2.1%
COc1ccc(C(CNC(=O)Cc2c(F)cccc2Cl)N2CCCCC2)cc1 (stereo unspecified)	-14.6	4.3%	-7.9%	-1.8%	-111.1*	0.2%
CCOC(=O)c1ccc(NC(=S)N(CCN2CCCCCC2)Cc2cccs2)cc1	-15.8	0.2%	-1.5%	-7.1%	-74.9*	4.1%
O=C(COc1ccc(Br)cc1)NCCN1CCCC1	-17.8	-3.2%	-14.2%	-3.8%	?	-2.7%
COc1ccccc1-c1cc(C(=O)N/N=C/c2cccs2)c2ccccc2n1	-30.8	4.2%	-1.0%	-5.6%	-78.1*	-5.1%
CCN(CC)C(=O)c1n[nH]c(=O)c2ccccc12	5.4	-1.2%	-20.6%	.	-95.6*	1.7%
COc1nccnc1NS(=O)(=O)c1ccc(NC(=S)NC(=O)c2ccc(F)cc2)cc1	-7.2	-1.3%	-15.2%	1.1%	-64.7*	0.4%
Cc1ccccc1Cn1c(SCc2ccc(C(=O)NC(C)c3ccccc3)cc2)nc2ccncc21 (stereo unspecified)	-18.8	.	.	.	.	.
O=C(NNC(=O)c1cccc(Br)c1)Nc1ccc(Cl)cc1	-15.7	5.0%	2.1%	-4.0%	-66.7*	0.4%
CCc1ccc(S(=O)(=O)/N=C2\C=CC(=O)c3ccccc32)cc1	.	.	.	.	.	-4.2%
C(=C\c1ccccc1)/CN1CCN(C(c2ccccc2)c2nnnn2C2CCCC2)CC1 (stereo unspecified)	-10.9	.	.	.	?	.
Cc1sc2ncn(CC(=O)NCCCN3CC(C)CC(C)C3)c(=O)c2c1S(=O)(=O)N1CC(C)CC(C)C1 (stereo unspecified)	-28.4	?	-2.3%	-5.9%	-90.4*	-2.7%
Cc1nc(N2CCN(C(=O)c3ccco3)CC2)nc2c1C(=O)CC(C)C2 (stereo unspecified)	9.9	-3.4%	-6.2%	-1.5%	18.4	-1.4%
O=C(O)c1ccc(N2C(=O)/C(=C/C=C/c3ccccc3)SC2=S)cc1	0.3	-0.2%	-11.3%	-2.8%	2.2	-0.1%
COCCN1C(=O)c2oc3ccc(C)cc3c(=O)c2C12C(=O)N(C)c1ccccc12 (stereo unspecified)	2.2	.	.	.	.	.
COc1cc(NC(=O)c2cc([N+](=O)[O-])ccc2NC(=O)CNC2CCCCC2)cc(OC)c1	-9.0	1.5%	5.9%	-1.4%	6.2	1.5%
SMILES	DRD3 agonist	Rango-impB inh	Rango release inh	TSG101-PTAP inh	DRD3 antagonist	MmCpn inh
NC(N)=NS(=O)(=O)c1ccc(NC(=S)NC(=O)c2sc3ccccc3c2Cl)cc1	5.5	?	20.6µM*	-1.5%	-13.2	?
O=C(c1cnc2sccn2c1=O)N1CCc2ccccc2C1	-19.3	2.8%	-6.2%	-4.5%	-95.9*	1.9%
COC(=O)c1ccc(CN2C(=O)NC3(CCC(C)CC3)C2=O)o1 (stereo unspecified)	-2.8	-4.0%	7.7%	-1.3%	-64.6*	1.9%
COc1ccc(C(=O)N2CCN(Cc3ccc4c(c3)OCO4)CC2)cc1OC	-10.1	-1.4%	1.4%	-3.2%	-5.5	1.6%
Cc1ccc(C)c(NC(=O)CCN2CCc3ccccc3C2)c1	-13.7	-0.5%	6.2%	-0.5%	-108.4*	-7.5%
C=CCn1c(-c2cccc(Cl)c2)n[nH]c1=S	5.4	4.4%	-9.8%	0.5%	-56.8*	-15.0%
OC(CN1CCN(Cc2ccccc2)CC1)c1ccc(F)cc1 (stereo unspecified)	-44.5	0.7%	-8.8%	-4.4%	-17.8	0.8%
Cc1ccc(C(C)C)c(OCCCN2C(=O)NC(C)(C)C2=O)c1	0.1	2.0%	7.7%	-3.9%	-4.0	0.2%
Cc1cc(OCCN2CCCCCC2)ccc1[N+](=O)[O-]	-15.1	3.3%	?	-3.8%	-68.0*	-2.6%
CCS(=O)(=O)c1ncc(Cl)c(C(=O)Nc2ccc(S(=O)(=O)N3CCC(C)CC3)cc2)n1	-35.6	4.2%	-11.1%	1.6%	-61.1*	-9.1%
Clc1cccc(-c2noc3ncnc(NC4CCCCC4)c23)c1	2.0	.	.	.	.	.
Cn1c(=O)[nH]c(=O)c2c1nc(SCCN1CCCCC1)n2CCCc1ccccc1	3.4	-0.4%	18.3%	-9.2%	-68.2*	-0.7%
COc1ccc(/C=C/c2ccc3cccc(O)c3n2)c(OC)c1OC	-26.3	1.6%	-23.6%	-5.3%	0.0	2.0%
Cc1onc(-c2ccccc2)c1C(=O)N1CCN(C(=O)c2ccco2)CC1	-1.2	2.9%	1.4%	-3.0%	-124.7*	0.7%
COc1ccc(Cn2ccc3nc(C)c(C(=O)Nc4cc(C)cc(C)c4)cc3c2=O)cc1	11.9	.	.	.	.	.
C=C1C(=O)C=C[C@]2(C)C[C@@H]3OC(=O)[C@](C)(O)[C@H]3C[C@@H]12	-35.9	-0.5%	22.2%	-0.6%	?	-0.1%
CCc1cc(C(=O)Nc2cnn(Cc3ccccc3C)c2)no1	1.2	.	.	.	.	.
COc1cc(C=C(C#N)c2ccc([N+](=O)[O-])cc2)ccc1O	-17.4	.	.	.	-51.7*	.
O=C(O)CCn1c(=O)c2cccn2c2cccnc21	6.8	.	.	.	.	.
COc1cc(C#Cc2c(C=O)n(C)c3ccccc23)cc(OC)c1	49.7*	?	?	-3.2%	81.3	-3.2%
CCN(Cc1ccccc1)C(=O)Cn1c(=O)n(-c2ccc(Cl)c(Cl)c2)c(=O)c2c(C)c(C(=O)N(C)C)sc21	5.2	.	.	.	.	.
O=C(COc1ccc(Cl)cc1)NNC(=S)NCc1ccccc1	-12.0	-1.3%	-3.1%	1.6%	-5.0	3.5%
